Bioassay records (PubChem)
ATG4B inh – ATG4B (human) cysteine protease inhibition | 340,000 compounds, 0.51% hits | AID 504462 | inhibition, % at 8.33 µM | ATG4B cleavage of LC3-PLA2, NBD-HPC fluorescence, 1 h | Q9Y4P1; in the data active means inhibition above about 40%
Calb FLC – C. albicans growth modulation with fluconazole; 300,000 compounds, 0.57% hits; C. albicans CaCi-2 (fluconazole-resistant clinical isolate) + fluconazole, Alamar Blue growth, 48 h; growth inhibition, % (test concentration not listed);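 active means growth inhibition above about 58% in most replicates, limit read from the data, passing the limit was not always enough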;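 further: all wells also contain fluconazole at 8 µg/ml as a sub-toxic cotreatment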
SUMO Mot1 rescue – blocks SUMOylation pathway, rescuing yeast Mot1-301 growth | S. cerevisiae Mot1-301 growth rescue, ATP luminescence, 38.5C; percent above DMSO median, 100 means doubled | growth rescue, % at 18.8 µM | 320,000 compounds, 1% hits | AID 2716;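 active means every valid replicate shows activation above 250% relative to neutral control wells; inactive means the rest, any valid replicate at or below 250%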
FAS-TE inh – blocks the thioesterase domain of human fatty acid synthase; 360,000 compounds, 0.67% hits; inhibition, % at 15 µM; P49327; recombinant FAS-TE, OMFH fluorogenic substrate, fluorescence endpoint; AID 602261;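 active means compounds whose normalised, plate-corrected inhibition of enzyme fluorescence in the single-dose primary screen is 50% or more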
NadD block – inhibitors of Staphylococcus aureus NadD; purified NadD enzyme, colorimetric absorbance read-out; inhibition, % at 20 µM; 360,000 compounds, 0.78% hits; in the data active means inhibition above about 26%
FAS-TE inh conf – confirmation of human fatty acid synthase thioesterase inhibitors | shares compounds with FAS-TE inh | recombinant FAS-TE, OMFH fluorogenic substrate, fluorescence | inhibition, % at 15 µM | 2,300 compounds, 45% hits | AID 624325;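 active means compounds inhibiting the enzyme by at least 50% at 15 µM in any one of the replicates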
Numbers stand for hits. Rows were chosen to be rich in hits. Some 3.1% of all compounds tested hit in one or more screens of this group.

What do the screens show for `CN1CCN(C(=O)c2ccc3ccccc3c2)CC1`?
ATG4B inh: inactive; Calb FLC: inactive; SUMO Mot1 rescue: inactive; FAS-TE inh: inactive; NadD block: inactive

How did Cn1nc(C(C)(C)C)cc1C(=O)N1CCC(C)(C(=O)NS(=O)(=O)C2CC2)C1 (stereo not given) do in these assays?
FAS-TE inh: inactive; NadD block: inactive

What do the screens show for `Cc1cccc(N2C(=O)CC(Sc3nc(-c4ccccc4)c4cc(Cl)ccc4n3)C2=O)c1` (stereo not given)?
ATG4B inh: inactive; Calb FLC: inactive; SUMO Mot1 rescue: inactive; FAS-TE inh: 66; NadD block: inactive; FAS-TE inh conf: inactive

What do the screens show for `CCC(=O)Nc1cccc(C2=NOC3(C2)C[C@@H](C(N)=O)N(C(=O)COc2ccc(Cl)cc2)C3)c1` (stereo not given in full)?
ATG4B inh: inactive; Calb FLC: inactive; SUMO Mot1 rescue: inactive; FAS-TE inh: inactive; NadD block: inactive

Results for Cc1cc(C(C)(C)C)cc(C)c1COC(=O)CN1C(=O)NC2(CCCC2)C1=O ?
ATG4B inh: inactive; SUMO Mot1 rescue: inactive; FAS-TE inh: 52; NadD block: inactive; FAS-TE inh conf: 56

What do the screens show for `COc1ccccc1N1CCN(CC(=O)Nc2nc(C)c(C(=O)N(C)C)s2)CC1`?
ATG4B inh: inactive; Calb FLC: inactive; SUMO Mot1 rescue: inactive; FAS-TE inh: inactive; NadD block: inactive

Results for CN(Cc1ccccc1)C(=O)COC(=O)c1cc(Cl)nc(Cl)c1 ?
ATG4B inh: inactive; Calb FLC: inactive; SUMO Mot1 rescue: inactive; FAS-TE inh: 51; NadD block: inactive; FAS-TE inh conf: 64

How did CCN(C(=O)COC(=O)c1ccccc1Nc1ccccc1)c1c(N)n(Cc2ccccc2)c(=O)[nH]c1=O do in these assays?
ATG4B inh: inactive; FAS-TE inh: 77; NadD block: inactive; FAS-TE inh conf: inactive

Results for CN(C)C(=O)CCc1ccc2c3c([nH]c2c1)[C@]1(CCC2CCCC2)[C@@H](C(=O)N2CCOCC2)C[C@H](CC(=O)NCc2cccc(C(F)(F)F)c2)C(=O)N1CC3 ?
ATG4B inh: inactive; FAS-TE inh: inactive; NadD block: inactive

What do the screens show for `Cc1ccc2c(c1)c1ccc3c(c1n2C)C(=O)C=CC3=O`?
ATG4B inh: inactive; FAS-TE inh: 54; NadD block: 48; FAS-TE inh conf: inactive

Results for CNc1cc(CSc2ccc(Cl)cc2)nc(C)n1 ?
ATG4B inh: inactive; Calb FLC: inactive; SUMO Mot1 rescue: inactive; FAS-TE inh: inactive; NadD block: inactive

Results for COC(=O)[C@@]1(Cc2ccc(OC)cc2)[C@H]2c3cc(C(=O)N4CCCC4)n(CCc4ccc(OC)c(Br)c4)c3C[C@H]2CN1C(=O)c1ccccc1 ?
FAS-TE inh: 73; NadD block: inactive; FAS-TE inh conf: inactive

How did COc1ccc(-c2cc3nc(-c4ccccc4)cc(N4CCC5(CC4)OCCO5)n3n2)cc1 do in these assays?
ATG4B inh: inactive; Calb FLC: inactive; SUMO Mot1 rescue: inactive; FAS-TE inh: 52; NadD block: inactive; FAS-TE inh conf: inactive

What do the screens show for `CCN(CC)C(=O)COc1coc(CN2CCN(c3ccccc3F)CC2)cc1=O`?
ATG4B inh: inactive; Calb FLC: inactive; SUMO Mot1 rescue: inactive; FAS-TE inh: inactive; NadD block: inactive

Results for O=C(Nc1cc(S(=O)(=O)N2CCOCC2)ccc1N1CCCC1)c1ccc2c(c1)S(=O)(=O)c1ccccc1C2=O ?
ATG4B inh: inactive; Calb FLC: inactive; SUMO Mot1 rescue: inactive; FAS-TE inh: 79; NadD block: inactive; FAS-TE inh conf: inactive

How did COc1cccc([C@@H]2CC=C(C(=O)O)CN2S(=O)(=O)c2ccc(C)cc2)c1 do in these assays?
ATG4B inh: inactive; SUMO Mot1 rescue: inactive; FAS-TE inh: inactive; NadD block: inactive

What do the screens show for `O[C@H]1C[C@H](c2ccccc2)N(CC2CCCCC2)C[C@@H]1n1cc(C2CC2)nn1`?
FAS-TE inh: 65; NadD block: inactive; FAS-TE inh conf: 65
